Compounds without any hit were thinned out: in the full panel of roughly 83,000, 20% have a hit.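 The test compound was applied at a single concentration to cells in 96-well plates for 48 hours, and percent growth was recorded.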 Calls of active or inactive are those of the source. Rule for the calls: active = growth percent below 10; inactive = the rest.
Assays:
Assay in all cases: NCI-60 one-dose screen, 48 h (100 = growth as untreated, 0 = no growth, -100 = all killed)
Conditions in all cases: 10 µM unless noted
NCI-H23 lung = system: NCI-H23 lung
NCI-H226 lung = system: NCI-H226 lung
NCI-H322M lung = system: NCI-H322M lung
HOP-62 NSCLC = system: HOP-62 NSCLC
NCI-H460 lung = system: NCI-H460 lung
HOP-92 NSCLC = system: HOP-92 NSCLC
NCI-H522 lung = system: NCI-H522 lung
A549/ATCC NSCLC = system: A549/ATCC NSCLC
786-0 renal = system: 786-0 renal
COLO 205 colon = system: COLO 205 colon

Measured: growth

CC(=O)c1ccc(Nc2nccc(-c3ccc4ccccc4c3)n2)cc1
inactive: NCI-H23 lung 94.4% | NCI-H226 lung 57.1% | NCI-H322M lung 97.8% | HOP-62 NSCLC 102% | NCI-H460 lung 98.4% | HOP-92 NSCLC 97.5% | NCI-H522 lung 45.6% | A549/ATCC NSCLC 89.1% | 786-0 renal 96.9% | COLO 205 colon 105%

C#COc1cccc(Nc2ncnc3cc(NC(=O)[C@@H](C)Cl)ccc23)c1
active: HOP-62 NSCLC 7.46% [6.25 µM] | NCI-H460 lung 6.36% [6.25 µM] | NCI-H522 lung -34.7% [6.25 µM] | A549/ATCC NSCLC 6.69% [6.25 µM] | COLO 205 colon 3.72% [6.25 µM]
inactive: NCI-H23 lung 22.8% [6.25 µM] | NCI-H226 lung 41.4% [6.25 µM] | NCI-H322M lung 38.9% [6.25 µM] | HOP-92 NSCLC 57.5% [6.25 µM] | 786-0 renal 17% [6.25 µM]

COc1ccc(C(=O)Cn2c(C(=O)c3ccc(OC)cc3)nc3ccccc32)cc1
inactive: NCI-H23 lung 50.5% | NCI-H226 lung 37.4% | NCI-H322M lung 76.6% | HOP-62 NSCLC 37.8% | NCI-H460 lung 10.5% | HOP-92 NSCLC 45.2% | A549/ATCC NSCLC 41.3% | 786-0 renal 36.3% | COLO 205 colon 38.8%
active: NCI-H522 lung -27.7%

COc1cccc(/C=C/C(=O)c2cccc(Nc3nc(Nc4ccccc4)nc(Nc4ccccc4)n3)c2)c1
inactive: NCI-H23 lung 82.2% | NCI-H226 lung 94.2% | NCI-H322M lung 86.6% | HOP-62 NSCLC 79.2% | NCI-H460 lung 91.9% | HOP-92 NSCLC 17.7% | NCI-H522 lung 85.6% | A549/ATCC NSCLC 68.5% | 786-0 renal 89% | COLO 205 colon 87.5%

COc1cccc(/C=C/C(=O)c2cc3c(N)c(C(=O)Nc4cccc5ccccc45)sc3nc2C)c1
inactive: NCI-H23 lung 28.4% | NCI-H226 lung 36.4% | NCI-H322M lung 41.1% | HOP-62 NSCLC 25% | HOP-92 NSCLC 68.8% | NCI-H522 lung 12% | A549/ATCC NSCLC 20.3% | COLO 205 colon 33.9%
active: NCI-H460 lung -0.349% | 786-0 renal 3.42%

C=C1C(=O)O[C@H]2[C@H]1CC/C(COC(=O)c1ccc(C(=O)O)s1)=C\CC[C@@]1(C)O[C@@H]21
inactive: NCI-H23 lung 57.4% | NCI-H226 lung 41.9% | NCI-H322M lung 68.2% | HOP-62 NSCLC 75% | NCI-H460 lung 30.6% | A549/ATCC NSCLC 80.3% | 786-0 renal 41.6%
active: HOP-92 NSCLC 1.03% | NCI-H522 lung -79.8% | COLO 205 colon -0.755%

COc1cc2nc3sc(C(=O)Nc4ccc(C(=O)OC(C)C)cc4)c(C(=O)Nc4ccc(Cl)cc4C)n3c(=O)c2cc1OC
inactive: NCI-H23 lung 72.1% | NCI-H226 lung 103% | NCI-H322M lung 68.5% | HOP-62 NSCLC 67.2% | NCI-H460 lung 22.7% | HOP-92 NSCLC 32.5% | NCI-H522 lung 98.7% | A549/ATCC NSCLC 52% | 786-0 renal 53.6% | COLO 205 colon 45.8%

COc1cc(OC)c(/C=C/C(=O)c2c(O)cc(OC)c(C3CCN(C)CC3)c2OC)c(OC)c1
active: NCI-H23 lung -58.8% | NCI-H226 lung -47.7% | NCI-H322M lung -15.8% | HOP-62 NSCLC -96.2% | NCI-H460 lung -75% | HOP-92 NSCLC -12.2% | NCI-H522 lung -80% | A549/ATCC NSCLC -60.7% | 786-0 renal -97.7% | COLO 205 colon -96.7%

C=C1C(=O)O[C@H]2[C@H]1CC/C(COC(=O)c1cc3cc(Cl)ccc3[nH]1)=C\CC[C@@]1(C)O[C@@H]21
active: NCI-H23 lung -64.9% | NCI-H226 lung -64.2% | HOP-62 NSCLC -63.6% | NCI-H460 lung 6.97% | HOP-92 NSCLC -80.3% | NCI-H522 lung -81.1% | A549/ATCC NSCLC -67.5% | 786-0 renal -90.5% | COLO 205 colon -77.6%
inactive: NCI-H322M lung 44.3%

COc1ccc(C[n+]2c3ccccc3n3c4ccc(N)cc4ccc32)c(OC)c1OC
active: HOP-92 NSCLC -0.227%
inactive: NCI-H23 lung 48.9% | NCI-H226 lung 61.4% | NCI-H322M lung 102% | HOP-62 NSCLC 52.9% | NCI-H460 lung 73.6% | NCI-H522 lung 11% | A549/ATCC NSCLC 63% | 786-0 renal 75.9% | COLO 205 colon 15.5%

N#C/C(=C\C=C\c1ccc(-c2cc(Cl)ccc2Cl)o1)c1nc2ccccc2s1
inactive: NCI-H23 lung 83.7% | NCI-H226 lung 78.3% | NCI-H322M lung 95% | HOP-62 NSCLC 87.7% | NCI-H460 lung 103% | HOP-92 NSCLC 89.1% | NCI-H522 lung 94.4% | A549/ATCC NSCLC 99.4% | 786-0 renal 102% | COLO 205 colon 92.9%

COc1ccc(C(O)c2cc3c(N)c(C(=O)Nc4cccc(Cl)c4C)sc3nc2C)cc1 (stereo not given)
active: NCI-H460 lung -6.01% | NCI-H522 lung -34.9% | COLO 205 colon -23%
inactive: NCI-H23 lung 25.5% | NCI-H226 lung 54.5% | NCI-H322M lung 39.4% | HOP-62 NSCLC 16.2% | HOP-92 NSCLC 16.2% | A549/ATCC NSCLC 10.5% | 786-0 renal 22.2%

O=C(CCSc1nnc2n(Cc3ccccc3)c(=O)c3c4c(sc3n12)CCCC4)N1CCN(c2ccccc2)CC1
inactive: NCI-H23 lung 102% | NCI-H226 lung 100% | NCI-H322M lung 99.8% | HOP-62 NSCLC 103% | NCI-H460 lung 102% | HOP-92 NSCLC 94% | NCI-H522 lung 104% | A549/ATCC NSCLC 104% | 786-0 renal 102% | COLO 205 colon 102%

COc1ccc2[nH]cc(-c3nc(-c4c[nH]c5c(Cl)nccc45)cs3)c2c1
inactive: NCI-H23 lung 54.1% | NCI-H226 lung 40.3% | NCI-H322M lung 72.2% | HOP-62 NSCLC 61.2% | HOP-92 NSCLC 56.2% | NCI-H522 lung 25.8% | A549/ATCC NSCLC 28.6% | COLO 205 colon 42.2%
active: NCI-H460 lung -3.62% | 786-0 renal 9.87%

CCN1CCN(C(=O)[C@]23CC[C@@H](C)[C@H](C)[C@@H]2C2=CC[C@@H]4[C@@]5(C)C/C(=C/c6cccnc6)C(=O)C(C)(C)[C@@H]5CC[C@@]4(C)[C@]2(C)CC3)CC1
active: NCI-H460 lung 7.51%
inactive: NCI-H23 lung 34.2% | NCI-H226 lung 47.8% | NCI-H322M lung 65.7% | HOP-62 NSCLC 44.5% | HOP-92 NSCLC 56.9% | NCI-H522 lung 17.7% | A549/ATCC NSCLC 32% | 786-0 renal 42.4% | COLO 205 colon 11.5%

COc1cccc(-c2cc(-c3cccc(Cl)c3)c(C#N)c(=O)[nH]2)c1
inactive: NCI-H23 lung 86.7% | NCI-H226 lung 91.4% | NCI-H322M lung 89.5% | HOP-62 NSCLC 68.5% | NCI-H460 lung 78.5% | HOP-92 NSCLC 51.7% | NCI-H522 lung 62.2% | A549/ATCC NSCLC 70.9% | 786-0 renal 88.8% | COLO 205 colon 111%

O=C1c2ccccc2C(=O)c2c1cc1c(c2[N+](=O)[O-])OCO1
active: NCI-H23 lung 4.14% | HOP-62 NSCLC 3.82% | NCI-H460 lung 3.42% | HOP-92 NSCLC -3.71% | NCI-H522 lung -46.6% | 786-0 renal 2.64%
inactive: NCI-H226 lung 25.9% | NCI-H322M lung 46.9% | A549/ATCC NSCLC 49% | COLO 205 colon 48%

CC(C)=CCNc1ncnc2c1ncn2C1OC(CO)C(O)C1O (stereo not given)
active: NCI-H23 lung -19.3% [1 mM] | NCI-H226 lung -70.3% [1 mM] | NCI-H322M lung -4.69% [1 mM] | HOP-62 NSCLC -17.3% [1 mM] | NCI-H460 lung 2.5% [1 mM] | HOP-92 NSCLC -77.2% [1 mM] | NCI-H522 lung -54.2% [1 mM] | A549/ATCC NSCLC -8.25% [1 mM] | 786-0 renal -31.4% [1 mM] | COLO 205 colon -6.05% [1 mM]

S=C(c1ccc2c(c1)OCO2)N1CCN(c2cccc(Cl)c2)CC1
active: NCI-H460 lung 6.73% | NCI-H522 lung 2.22%
inactive: NCI-H23 lung 35% | NCI-H226 lung 34.2% | NCI-H322M lung 57.3% | HOP-62 NSCLC 37.5% | HOP-92 NSCLC 63.9% | A549/ATCC NSCLC 35.9% | 786-0 renal 37.8% | COLO 205 colon 25.4%

CCN1C(=O)N(CC)C2C1NN=c1s/c(=C\c3ccc[nH]3)c(=O)n12 (stereo not given)
inactive: NCI-H23 lung 42.9% | NCI-H226 lung 68% | NCI-H322M lung 36.5% | HOP-62 NSCLC 25.9% | HOP-92 NSCLC 54.2% | 786-0 renal 31%
active: NCI-H460 lung 4.38% | NCI-H522 lung -15.6% | A549/ATCC NSCLC 7.44% | COLO 205 colon 4.65%

COc1cnc2c(c1)C(=O)c1c-2n(CCCCl)c(=O)c2ccncc12
inactive: NCI-H23 lung 58% | NCI-H226 lung 69.5% | NCI-H322M lung 78.4% | HOP-62 NSCLC 58.2% | NCI-H460 lung 18.6% | HOP-92 NSCLC 110% | NCI-H522 lung 26.7% | A549/ATCC NSCLC 69.3% | 786-0 renal 83.6% | COLO 205 colon 19.7%

COc1cc(Cl)c(C)cc1NC(=O)c1cc2ccccc2cc1O
inactive: NCI-H226 lung 13.3% | HOP-62 NSCLC 26.5% | A549/ATCC NSCLC 10% | 786-0 renal 14.1% | COLO 205 colon 86.9%
active: NCI-H23 lung 2% | NCI-H322M lung 9.8% | NCI-H460 lung 6.83% | HOP-92 NSCLC -15.4% | NCI-H522 lung -11.5%

CC1(C)CC[C@]23CC[C@]4(C)[C@H](CC[C@@H]5[C@@]6(C)C/C(=C/c7ccncc7)C(=O)C(C)(C)[C@@H]6CC[C@]54C)[C@H]2[C@H]1OC3
inactive: NCI-H23 lung 91.8% | NCI-H226 lung 90.9% | NCI-H322M lung 90.9% | HOP-62 NSCLC 91% | NCI-H460 lung 75.8% | HOP-92 NSCLC 72.4% | NCI-H522 lung 76.4% | A549/ATCC NSCLC 76.5% | 786-0 renal 88.5% | COLO 205 colon 68.5%

COC(=O)c1c2c(c(C)[n+]([O-])c1C)C(=O)C(NCc1ccc(OC)cc1)=CC2=O
active: NCI-H322M lung 6.55% | NCI-H522 lung -5.69% | A549/ATCC NSCLC 4.4% | COLO 205 colon -45.2%
inactive: NCI-H23 lung 27.5% | NCI-H226 lung 81.7% | HOP-62 NSCLC 47.7% | NCI-H460 lung 10.2% | HOP-92 NSCLC 36.9% | 786-0 renal 54.2%

N#Cc1cccc(C2C3=C(COC3=O)N(CCO)c3cc4c(cc32)OCO4)c1 (stereo not given)
inactive: NCI-H23 lung 44% | NCI-H226 lung 74.9% | NCI-H322M lung 49.3% | HOP-62 NSCLC 32.2% | NCI-H460 lung 14.8% | HOP-92 NSCLC 42.4% | NCI-H522 lung 17% | A549/ATCC NSCLC 39.5% | 786-0 renal 24.9%
active: COLO 205 colon 8.4%
